Laboratory results as given in PubChem BioAssay (EPA / NIEHS).
Values joined by “and” are separate entries in the source; they are usually repeats but may differ in a detail not shown here. Equal values may be shown once. Inconclusive results are not listed. Active and inactive are the calls of the source. Rule for the calls: active = hit-call score of the fitted dose curve at least 0.9, where 1 is the maximum; inconclusive = response in the unintended direction; inactive = score below 0.9.

What was measured:
[1] = ACEA_AR_agonist_AUC_viability: ACEA Biosciences xCELLigence Real-Time Cell Analysis on Androgen Receptor Agonism for Viability (AID 2283775);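 for AC50: viability read 80 hours after compound addition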
Procedure, shortened: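 Viability endpoint from xCELLigence impedance in 22Rv1 prostate cells at 80 h. Eight-point series, 100 uM maximum final.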

[2] = ACEA_AR_antagonist_AUC_viability: ACEA Biosciences xCELLigence Real-Time Cell Analysis on Androgen Receptor Antagonism for Viability (AID 2283776);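 note: 22Rv1 human prostate cancer cells growing on impedance electrode plates; area under impedance growth curve at 80 h after dosing as viability; hits lower the growth signal relative to DMSO meaning cytotoxicity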
Procedure, shortened: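 Impedance read-out (RT-CES): area under growth curve at 80 h post-dose, loss of signal scored vs DMSO baseline. 22Rv1 cells; 8-pt 1:4 series, top 100 uM final, ≤0.5% DMSO; biological duplicate.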

[3] = ACEA_ER_AUC_viability: ACEA Biosciences xCELLigence Real-Time Cell Analysis on Estrogen Receptor Agonism for Viability (AID 2283782);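 note: hit means loss of impedance signal meaning reduced cell growth or viability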
Procedure, shortened: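 Viability endpoint: reduced impedance area under the curve relative to DMSO, recorded by real-time electrode sensing over ~80 h of continuous exposure. Duplicate plates of T47D in hormone-depleted medium; eight concentrations, 1:4 dilutions, 100 uM maximum.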

[4] = biological target: Luciferin 4-monooxygenase (Photinus pyralis) (UniProt P08659); assay: CCTE_Simmons_QuantiLum_inhib_2: CCTE's Firefly Luciferase Inhibition Assay, Simmons Lab (AID 2283767);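 for AC50: potency for inhibitors that lower luciferase luminescence relative to DMSO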
Luciferin 4-monooxygenase (Photinus pyralis), sequence (P08659 whole entry, looked up): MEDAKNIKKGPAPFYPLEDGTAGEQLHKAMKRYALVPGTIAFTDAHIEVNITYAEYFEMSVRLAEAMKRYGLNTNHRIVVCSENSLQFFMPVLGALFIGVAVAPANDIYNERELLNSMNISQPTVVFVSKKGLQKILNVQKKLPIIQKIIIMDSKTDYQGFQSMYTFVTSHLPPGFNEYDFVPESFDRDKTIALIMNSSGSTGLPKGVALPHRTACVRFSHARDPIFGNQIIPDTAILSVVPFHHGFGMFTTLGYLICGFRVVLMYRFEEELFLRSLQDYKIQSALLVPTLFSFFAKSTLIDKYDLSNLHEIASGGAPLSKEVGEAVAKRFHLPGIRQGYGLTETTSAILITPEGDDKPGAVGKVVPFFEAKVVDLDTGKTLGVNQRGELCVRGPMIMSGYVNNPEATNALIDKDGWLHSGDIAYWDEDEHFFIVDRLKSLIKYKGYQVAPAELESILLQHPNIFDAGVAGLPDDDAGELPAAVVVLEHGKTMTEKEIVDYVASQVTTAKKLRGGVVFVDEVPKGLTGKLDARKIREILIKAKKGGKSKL
Procedure, shortened: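 Eight-point titrations of each chemical, 5 nM–87.5 uM final in 0.5% DMSO, were run in three biological replicates against recombinant luciferase for 30 min at 37C. Bioluminescence signal loss, read on reagent injection, gave the inhibition endpoint.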

[5] = STM_H9_NormalizedViability: Cytotoxicity Assessment at 120 hours in the Stemina devTOX quickPredict H9 human embryonic stem cell (hESC)-based Assay (AID 2283784)
Procedure, shortened: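 Here, H9 cells received test compound with daily medium renewal. Each plate included methotrexate references (1uM, 5 nM), 0.1% DMSO and media blanks; CellTiter-Fluor RFU was normalized to DMSO.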

[6] = test system: chicken Androgen Receptor (AR), gene 422165; assay: ATG_chAR_XSP1: Attagene TRANS-FACTORIAL Multi-Species (XSP1) HepG2 Assay for chicken Androgen Receptor (AR) (AID 2283768)
Procedure, shortened: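 Reporter mRNA read by RT-PCR with fluorescent labelling and capillary electrophoresis 24 h after chemical dosing of transiently transfected HepG2 cells. Chicken AR-Gal4 chimera, partially stimulated with 3 nM 6-alpha-fluorotestosterone; activity fitted upward relative to DMSO.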

[7] = biological target: zebrafish Estrogen Receptor (ESR1), esr1 (gene 259252) (UniProt P57717); assay: ATG_zfER1_XSP1: Attagene TRANS-FACTORIAL Multi-Species (XSP1) HepG2 Assay for zebrafish Estrogen Receptor (ESR1) (AID 2283772)
zebrafish Estrogen Receptor (ESR1), esr1 (gene 259252), sequence (P57717 whole entry, looked up, the tested form may be a part): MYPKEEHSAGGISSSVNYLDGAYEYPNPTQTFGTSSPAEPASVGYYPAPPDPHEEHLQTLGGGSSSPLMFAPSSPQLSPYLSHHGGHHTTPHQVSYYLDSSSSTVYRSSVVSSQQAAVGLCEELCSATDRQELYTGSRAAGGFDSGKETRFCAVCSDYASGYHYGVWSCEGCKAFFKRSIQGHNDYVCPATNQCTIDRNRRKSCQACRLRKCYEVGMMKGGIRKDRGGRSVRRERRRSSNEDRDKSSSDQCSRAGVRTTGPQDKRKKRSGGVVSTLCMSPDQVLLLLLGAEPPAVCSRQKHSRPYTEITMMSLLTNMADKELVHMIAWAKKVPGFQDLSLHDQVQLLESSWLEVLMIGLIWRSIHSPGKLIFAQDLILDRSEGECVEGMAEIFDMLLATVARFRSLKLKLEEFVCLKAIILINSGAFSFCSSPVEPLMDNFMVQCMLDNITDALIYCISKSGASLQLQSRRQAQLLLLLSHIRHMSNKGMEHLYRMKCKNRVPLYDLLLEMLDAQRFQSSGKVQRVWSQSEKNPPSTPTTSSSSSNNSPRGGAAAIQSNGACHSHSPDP
Procedure, shortened: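 Reporter mRNA induction, gauged via RT-PCR/capillary electrophoresis fluorescence relative to DMSO controls, in HepG2 cells transiently carrying GAL4-UAS reporter units; 24 h dosing.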

[8] = test system: zebrafish Estrogen Receptor (ESR2B), gene 317733; assay: ATG_zfER2b_XSP1: Attagene TRANS-FACTORIAL Multi-Species (XSP1) HepG2 Assay for zebrafish Estrogen Receptor (ESR2B) (AID 2283773)
Procedure, shortened: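 Medium contained 3 nM 6-alpha-fluorotestosterone. Reporter mRNA induction by exogenous zebrafish ER2b-Gal4 chimera was read 24 h post-dose in transiently transfected HepG2 cells, using RT-PCR, fluorescent labelling, HpaI digestion and capillary electrophoresis.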

[9] = test system: frog Estrogen Receptor (ESR2), gene 100174814; assay: ATG_frER2_XSP1: Attagene TRANS-FACTORIAL Multi-Species (XSP1) HepG2 Assay for frog Estrogen Receptor (ESR2) (AID 2283774)
Procedure, shortened: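 Reporter mRNA from a multiplexed TRANS system, measured by RT-PCR with fluorescent labelling and capillary electrophoresis, 24 hours after chemical exposure. Human HepG2 liver cells carried exogenous frog ER-Gal4 chimera; medium included 3 nM 6-alpha-fluorotestosterone; increases versus DMSO analysed.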

[10] = test system: frog Estrogen Receptor (ESR1), gene 398734; assay: ATG_frER1_XSP1: Attagene TRANS-FACTORIAL Multi-Species (XSP1) HepG2 Assay for frog Estrogen Receptor (ESR1) (AID 2283777)
Procedure, shortened: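 HepG2 cells transiently transfected with GAL4-UAS reporter units and frog ER–Gal4 chimera were dosed for 24 h with 3 nM 6-alpha-fluorotestosterone present. Reporter mRNA was measured by RT-PCR and capillary electrophoresis; gain of signal fitted versus DMSO.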

[11] = test system: zebrafish Estrogen Receptor (ESR2A), gene 317734; assay: ATG_zfER2a_XSP1: Attagene TRANS-FACTORIAL Multi-Species (XSP1) HepG2 Assay for zebrafish Estrogen Receptor (ESR2A) (AID 2283778)
Procedure, shortened: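 Reporter transcripts were quantified by RT-PCR, 6-FAM labelling, HpaI digestion and capillary electrophoresis after 24 h dosing. The cells were HepG2 transiently carrying a zebrafish ER2a–Gal4 construct plus multiplexed UAS reporters; medium contained 3 nM 6-alpha-fluorotestosterone.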

[12] = biological target: chicken Estrogen Receptor (ESR1), ESR1 (gene 396099) (UniProt P06212); assay: ATG_chERa_XSP1: Attagene TRANS-FACTORIAL Multi-Species (XSP1) HepG2 Assay for chicken Estrogen Receptor (ESR1) (AID 2283779)
chicken Estrogen Receptor (ESR1), ESR1 (gene 396099), sequence (P06212 whole entry, looked up, the tested form may be a part): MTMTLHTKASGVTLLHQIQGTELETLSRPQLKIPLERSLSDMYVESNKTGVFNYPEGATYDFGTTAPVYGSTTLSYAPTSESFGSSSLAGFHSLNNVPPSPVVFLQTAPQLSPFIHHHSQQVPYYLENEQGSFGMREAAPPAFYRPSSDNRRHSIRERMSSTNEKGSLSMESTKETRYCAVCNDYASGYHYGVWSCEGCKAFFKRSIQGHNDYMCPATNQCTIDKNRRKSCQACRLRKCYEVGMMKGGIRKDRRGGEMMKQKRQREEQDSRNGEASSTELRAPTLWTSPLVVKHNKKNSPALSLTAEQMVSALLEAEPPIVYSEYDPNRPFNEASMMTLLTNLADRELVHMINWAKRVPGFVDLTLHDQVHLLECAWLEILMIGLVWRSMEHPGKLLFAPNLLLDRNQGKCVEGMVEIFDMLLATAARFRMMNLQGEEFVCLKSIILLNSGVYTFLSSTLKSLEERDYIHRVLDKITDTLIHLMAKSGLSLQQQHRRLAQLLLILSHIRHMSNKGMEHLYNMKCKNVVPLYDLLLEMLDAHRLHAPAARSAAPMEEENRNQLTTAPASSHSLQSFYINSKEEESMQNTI
Procedure, shortened: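 Trans-activation of an exogenous chicken ERα–Gal4 chimera read as reporter transcript (RT-PCR, fluorescent labeling, capillary electrophoresis) after 24 h compound exposure of transfected HepG2; medium held 3 nM 6-alpha-fluorotestosterone. Positive-direction fit against DMSO.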

[13] = test system: turtle Estrogen Receptor (ESR1), gene 101933533; assay: ATG_trERa_XSP1: Attagene TRANS-FACTORIAL Multi-Species (XSP1) HepG2 Assay for turtle Estrogen Receptor (ESR1) (AID 2283781)
Procedure, shortened: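 Transactivation measured 24 h post-dose as reporter mRNA (RT-PCR, fluorescent capillary electrophoresis) from an NR-Gal4 turtle ER construct in HepG2. Medium included 3 nM 6-alpha-fluorotestosterone; increase over DMSO fitted.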

[14] = test system: turtle Androgen Receptor (AR), gene 101947425; assay: ATG_trAR_XSP1: Attagene TRANS-FACTORIAL Multi-Species (XSP1) HepG2 Assay for turtle Androgen Receptor (AR) (AID 2283786)
Procedure, shortened: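 Partial androgen stimulation is provided by 3 nM 6-alpha-fluorotestosterone in a multi-species trans-factorial panel expressing a turtle AR–GAL4 fusion in HepG2. After 24 h, reporter mRNA is measured by RT-PCR and capillary electrophoresis and fitted upward against DMSO.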

[15] = ArunA_NOG_NeuriteLength: ArunA Biomedical's Neurite Outgrowth (NOG) Assay for Neurite Length (AID 2283757)
Procedure, shortened: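 Total neurite length per neuron, from traced βIII-tubulin-labelled processes longer than 10 um on viable Hoechst-gated cells, was scored as decrease from DMSO. Cells were hESC (H9)-derived neurons given 48 h chemical exposure immediately after seeding.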

[16] = ArunA_NOG_NeuritesPerNeuron: ArunA Biomedical's Neurite Outgrowth (NOG) Assay for Neurites Per Neuron (AID 2283758)
Procedure, shortened: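 Differentiated human H9-derived neurons exposed to chemicals for 48 h from seeding, then stained with Hoechst and βIII-tubulin/DyLight 488. Automated imaging counted neurites (processes >10 um) per valid neuron; loss of signal versus DMSO scored.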

[17] = ArunA_NOG_BranchPointsPerNeurite: ArunA Biomedical's Neurite Outgrowth (NOG) Assay for Branch Points Per Neurite (AID 2283759)
Procedure, shortened: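 Automated image analysis traced neurites (processes >10 um) from valid cell bodies after Hoechst and βIII-tubulin staining. hNN cells from H9 embryonic stem cells, 48 h exposure. Fitted bidirectionally against DMSO.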

[18] = biological target: AR (gene 367) (UniProt P10275); assay: ACEA_AR_agonist_80hr: ACEA Biosciences xCELLigence Real-Time Cell Analysis on Androgen Receptor Agonism for Proliferation (AID 2283783);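 note: hits increase impedance growth signal above DMSO baseline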
AR (gene 367), sequence (P10275 whole entry, looked up): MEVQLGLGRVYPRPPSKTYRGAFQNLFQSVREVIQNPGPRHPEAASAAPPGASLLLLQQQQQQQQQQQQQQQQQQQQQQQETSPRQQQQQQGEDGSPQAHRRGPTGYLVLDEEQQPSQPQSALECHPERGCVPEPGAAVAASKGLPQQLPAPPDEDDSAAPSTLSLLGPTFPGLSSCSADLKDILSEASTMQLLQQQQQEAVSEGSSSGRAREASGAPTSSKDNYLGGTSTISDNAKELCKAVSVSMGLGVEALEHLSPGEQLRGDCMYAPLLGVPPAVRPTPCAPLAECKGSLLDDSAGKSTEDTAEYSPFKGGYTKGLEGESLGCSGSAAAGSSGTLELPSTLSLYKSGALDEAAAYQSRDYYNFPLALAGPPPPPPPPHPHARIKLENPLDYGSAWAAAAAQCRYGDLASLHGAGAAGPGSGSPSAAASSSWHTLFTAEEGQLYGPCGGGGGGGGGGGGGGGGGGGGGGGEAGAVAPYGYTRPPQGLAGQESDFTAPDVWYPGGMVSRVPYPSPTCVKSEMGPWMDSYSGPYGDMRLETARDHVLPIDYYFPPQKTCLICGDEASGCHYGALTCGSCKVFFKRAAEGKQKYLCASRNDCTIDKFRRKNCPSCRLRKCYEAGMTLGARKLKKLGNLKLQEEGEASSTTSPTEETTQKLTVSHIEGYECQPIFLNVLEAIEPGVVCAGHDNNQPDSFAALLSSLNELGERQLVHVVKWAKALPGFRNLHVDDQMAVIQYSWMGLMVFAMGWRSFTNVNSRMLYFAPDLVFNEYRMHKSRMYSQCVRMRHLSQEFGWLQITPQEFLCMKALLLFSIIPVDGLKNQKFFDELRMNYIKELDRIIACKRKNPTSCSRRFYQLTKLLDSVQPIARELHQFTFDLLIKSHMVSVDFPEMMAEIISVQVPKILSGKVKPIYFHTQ
Procedure, shortened: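 Eight concentrations, 1:4 serial dilution from a 100 uM final top, in biological duplicate. Impedance-based real-time growth of 22Rv1 cells after overnight baseline, recorded hourly and read at 80 hours. Controls: testosterone, MG132, assay media.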

[19] = biological target: AR (gene 367) (UniProt P10275); assay: ACEA_AR_antagonist_80hr: ACEA Biosciences xCELLigence Real-Time Cell Analysis on Androgen Receptor Antagonism for Proliferation (AID 2283787);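 note: 22Rv1 human prostate cancer cells with growth followed by electrical impedance; hits lower the impedance growth signal relative to DMSO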
Procedure, shortened: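 Impedance-based real-time growth of 22Rv1 prostate cells, read 80 h after dosing. Eight concentrations, 1:4 series, top 100 uM final (0.5% DMSO), n = 2; signal decrease scored against DMSO.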

Cc1cc(C2CC2)nc(Nc2ccccc2)n1
AC50 [1]: 75.6 µM (active) | AC50 [2]: 64.2 µM (active) | AC50 [3]: 77.3 µM (active)

CSC1=N[C@@](C)(c2ccccc2)C(=O)N1Nc1ccccc1
outcome [4]: inactive | AC50 [1]: 31.6 µM (active) | AC50 [2]: 18.1 µM (active) | AC50 [5]: 30.1 µM (active)

C#CC(C)(C)NC(=O)c1cc(Cl)cc(Cl)c1
AC50 [6]: 26.4 µM (active) | outcome [7]: inactive | AC50 [8]: 52.6 µM (active) | AC50 [9]: 56.3 µM (active) | outcome [1]: inactive | AC50 [2]: 26.4 µM (active) | outcome [10]: inactive | outcome [11]: inactive | AC50 [12]: 50 µM (active) | AC50 [13]: 64.3 µM (active) | outcome [14]: inactive

CN(C)[C@@H]1C(=O)C(C(N)=O)=C(O)[C@@]2(O)C(=O)C3=C(O)c4c(O)cccc4[C@@](C)(O)[C@H]3[C@H](O)[C@@H]12
AC50 [15]: 78.6 µM (active) | AC50 [16]: 83.4 µM (active) | AC50 [17]: 89.6 µM (active) | AC50 [4]: 714 nM (active) and 72.3 µM (active) | AC50 [1]: 50 µM (active) | AC50 [2]: 50 µM (active) | AC50 [5]: 50 µM (active)

S=C1NCCN1
outcome [17]: inactive | AC50 [4]: 1.9 µM (active) | outcome [1]: inactive | outcome [2]: inactive | outcome [3]: inactive

CCC(CC)Nc1c([N+](=O)[O-])cc(C)c(C)c1[N+](=O)[O-]
AC50 [1]: 64.5 µM (active) | AC50 [2]: 50 µM (active) | AC50 [3]: 76.8 µM (active)

CCOP(=S)(OCC)Oc1ccc([N+](=O)[O-])cc1
AC50 [4]: 26.9 µM (active) | outcome [1]: inactive | outcome [2]: inactive | outcome [3]: inactive

CC(C)[C@H](C(=O)O[C@H](C#N)c1cccc(Oc2ccccc2)c1)c1ccc(Cl)cc1
AC50 [1]: 17.2 µM (active) | outcome [5]: inactive

CCCOc1nn(C(=O)NS(=O)(=O)c2ccccc2C(=O)OC)c(=O)n1C
outcome [1]: inactive | outcome [2]: inactive | outcome [18]: inactive | outcome [19]: inactive

CCCCOC(=O)[C@@H](C)Oc1ccc(Oc2ccc(C#N)cc2F)cc1
AC50 [1]: 27.6 µM (active) | AC50 [2]: 62.3 µM (active) | outcome [3]: inactive | AC50 [5]: 93.9 µM (active)

COc1cc(OC)nc(Sc2cccc(Cl)c2C(=O)O)n1
outcome [2]: inactive

CC(Oc1cccc(Cl)c1)C(=O)O (stereo unspecified)
outcome [2]: inactive

CC(C)N(C(=O)SCC(Cl)=C(Cl)Cl)C(C)C
AC50 [1]: 89.9 µM (active) | AC50 [2]: 81 µM (active) | AC50 [3]: 77.3 µM (active) | outcome [5]: inactive

CCOP(=S)(OCC)SCCSCC
AC50 [1]: 78.1 µM (active) | AC50 [2]: 80.6 µM (active) | outcome [5]: inactive

COc1cccc(C(=O)NN(C(=O)c2cc(C)cc(C)c2)C(C)(C)C)c1C
AC50 [2]: 76.4 µM (active) | outcome [3]: inactive

CN1COCN(Cc2cnc(Cl)s2)C1=N[N+](=O)[O-]
outcome [2]: inactive

Cc1nn(-c2cc(NS(C)(=O)=O)c(Cl)cc2Cl)c(=O)n1C(F)F
outcome [1]: inactive | outcome [2]: inactive | outcome [18]: inactive | outcome [5]: inactive

Nc1c(Cl)cc([N+](=O)[O-])cc1Cl
AC50 [1]: 58.4 µM (active) | AC50 [2]: 50 µM (active) | AC50 [19]: 50 µM (active)
